In PubChem BioAssay (NCATS):
Inconclusive results are not listed. The source made the active and inactive calls. Unless noted, calls come from the whole dose curve; as a rule, active = well fitted curve in the direction sought with a large enough effect; inconclusive = small, poorly fitted or top-dose-only effect, or another doubt; inactive = no such curve, though single readings can be large; an effect the other way counts as inactive or inconclusive.

Key:
[1] = Validation of Assay for Modulators of Lamin A Splicing (AID 1459; active = well fitted curve in the direction sought with a large enough effect in the signal ratio; the % refers to the signal ratio;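 note: cells exposed to compound for two days before reading; 0% is about no effect; ratio rise marks activators and ratio drop marks inhibitors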)
Outline: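 S3 HeLa stably expressing lamin A-EGFP splicing minigene and DsRed2, 600 cells/well in Opti-MEM with 2% FBS, treated 48 h at 37C; laser-scanning cytometry gives GFP/RFP total intensity ratio; ancitabine positive control, 0.5% DMSO vehicle.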

[2] = target: DNA repair nuclease/redox regulator APEX1 (Homo sapiens) (UniProt P27695); assay: qHTS Validation Assay for Inhibitors of the Human Apurinic/apyrimidinic Endonuclease 1 (APE1) (AID 1705;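 note: TAMRA fluorescence gain over two minutes as APE1 cuts a quenched THF abasic duplex; series mostly up to about 57 µM; % is set by controls: 0 for no effect and ±100 for the full control effect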)
Outline: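 Fluorogenic double-stranded THF abasic-site substrate (5'-TAMRA/3'-BHQ-2), 50 nM final. Enzyme preincubated with compound 15 min at room temperature, then substrate added. Kinetic fluorescence (ex 525/em 598 nm) read three times at 60 s intervals; activity taken as third-minus-first read difference.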

[3] = Counterscreen for APE1 Inhibitors: Fluorescent Dye Displacement Validation Assay (AID 1707);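 note: plate controls were ThO with dsDNA and no compound for no effect and ThO without dsDNA for full effect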
Outline: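 Reaction mixture of 250 nM Thiazole Orange and 50 nM double-stranded abasic-site DNA was dispensed, compounds were pin-transferred, and fluorescence was read at endpoint (480 nm ex, 540 nm em). Reduced fluorescence indicated dye displacement by DNA binding.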

[4] = qHTS for differential inhibitors of proliferation of Plasmodium falciparum line Dd2 (AID 1882); conditions: Potency: Plasmodium falciparum Dd2 proliferation inhibition;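 note: series mostly up to about 29 µM; plate controls were DMSO vehicle for no effect and 0.29 µM artemisinin for full effect; nearly all actives have a fitted effect of over 65% in size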
Outline: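 SYBR Green DNA fluorescence (ex 485, em 535 nm) after overnight lysis quantifies parasite growth; compound exposure lasted 72 h at 37 C on infected red cells at 2.5% hematocrit, 0.3% parasitemia (final). Artemisinin 0.29 uM and vehicle wells define normalization.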

[5] = qHTS for differential inhibitors of proliferation of Plasmodium falciparum line W2 (AID 1883); conditions: Potency: Plasmodium falciparum W2 proliferation inhibition;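 note: potency is the fitted concentration of half-maximal effect; parasites grown with compound for 72 h before lysis and staining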
[6] = target: Ferritin light chain (Equus caballus) (UniProt P02791); assay: qHTS Validation Assay for Identification of Novel General Anesthetics (AID 2323); note: series mostly up to about 77 µM; % is set by controls: 0 for no effect and ±100 for the full control effect
Outline: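 Horse-spleen apoferritin (10 uM) in PBS with 50% saturated 1-aminoanthracene; compounds pin-transferred, 10 min at room temperature. Fluorescence read at 380/535 nm, normalized to free 1-AMA and 1-AMA/apoferritin values; four-parameter Hill fit.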

[7] = target: ATP-dependent DNA helicase Q1 (Homo sapiens) (UniProt P46063); assay: qHTS Validation Assay for Inhibitors of RecQ-Like Dna Helicase 1 (RECQ1) (AID 2353);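 note: plate controls were DMSO vehicle for no effect and enzyme-free control for full effect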
Outline: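 RECQ1T1 50 nM; forked duplex (20 bp + 30-nt ss tails) 200 nM, ATP 2 mM final; pH 8.0, 2 mM MgCl2, 2.5 ug/ml poly(dI-dC); 15 min compound preincubation; discontinuous kinetic read over 2 h at RT.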

[8] = target: RecQ-like DNA helicase BLM (Homo sapiens) (UniProt P54132); assay: qHTS Validation Assay for Inhibitors of Bloom's syndrome helicase (BLM) (AID 2364);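 note: plate controls were DMSO vehicle for no effect and enzyme-free control for full effect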
Outline: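 50 nM BLM preincubated 15 min at room temperature with compound in pH 8.0 Tris buffer containing 2.5 ug/ml poly(dI-dC); started with 200 nM TAMRA/BHQ-2 forked duplex and 2 mM ATP (final). Unwinding read as TAMRA fluorescence increase, two reads 2 h apart.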

[9] = Cytometric Cell-Based qHTS for Inhibitors of the mTORC1 Signaling Pathway in MEF (Tsc2-/-, p53-/-) Cells (AID 2660);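 note: percent of cells above a phospho-rpS6 to PI ratio cutoff in each well; series mostly up to about 38 µM; plate controls were DMSO for no effect and rapamycin for full effect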
Outline: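 Tsc2-/-, p53-/- MEFs (empty vector) exposed to compound 24 h at 37 C, fixed, stained with Alexa-488 anti-phospho-rpS6 Ser235/236 and propidium iodide. Acumen laser scanning; phospho-S6/PI ratio thresholded against 7.5 nM rapamycin, reported as % positive cells.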

[10] = High Content Imaging Cell-Based qHTS for Inhibitors of the mTORC1 Signaling Pathway in MEF (Tsc2-/-, p53-/-) Cells (AID 2666);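 note: percent of cells scored positive for phospho-rpS6 Ser235/236 immunostaining by imaging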
Outline: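 MEF Tsc2-/- p53-/- (empty vector), DMEM/10% FBS; cpd 24 h 37 °C; PFA fix, Alexa-488 p-rpS6 S235/236 Ab, Hoechst; imaged; rapamycin-defined inhibition; % positive cells/well.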

[11] = High Content Imaging Cell-Based qHTS for Inhibitors of the mTORC1 Signaling Pathway in MEF Cells (AID 2667);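 note: Tsc2-/- p53-/- MEFs stably re-expressing wild-type Tsc2 exposed 24 h; series mostly up to about 38 µM; plate controls were DMSO wells for no effect and rapamycin control wells for full effect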
Outline: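 Read-out is the share of phospho-rpS6-positive cells per well, from Hoechst-normalized Alexa-488 Ser235/236 staining imaged on IN Cell. Cells: WT Tsc2-expressing Tsc2-/-, p53-/- MEFs exposed to compound for 24 hrs.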

[12] = Cytometry Cell-Based qHTS for Inhibitors of the mTORC1 Signaling Pathway in MEF cells (AID 2668);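 note: Tsc2-/- p53-/- mouse embryonic fibroblasts stably re-expressing wild-type Tsc2; percent cells positive for phospho-rpS6 Ser235/236 relative to propidium iodide stain; series mostly up to about 38 µM; plate controls were DMSO wells for no effect and 7.5 nM rapamycin control wells for full effect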
Outline: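 MEFs (Tsc2-/-, p53-/- stably expressing WT Tsc2) treated 24 h at 37 degree Celsius, fixed, stained with Alexa-488 anti-phospho-rpS6 Ser235/236 and propidium iodide; Acumen laser scanning. Reported as % positive cells, phospho-S6 normalized to PI.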

[13] = Validation screen for inhibitors of Lassa infection (AID 463096; calls by dose curve; note: % is set by controls: 0 for no effect and ±100 for the full control effect)
[14] = Validation screen for small molecules that induce DNA re-replication in MCF 10A normal breast cells (AID 463097); note: 0% is about no effect; nearly all actives have a fitted effect of over 60% in size
Outline: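 MCF 10A cells exposed to compound 48 hr at 37 C, 5% CO2, then Hoechst-stained 40 min. Laser-scanning imaging of nuclear DNA content (405 nm ex, 500-530 nm em); re-replication scored as rise in nuclei with elevated fluorescence intensity.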

[15] = target: Ubiquitin carboxyl-terminal hydrolase 2 (Homo sapiens) (UniProt O75604); assay: qHTS Validation Assay for Inhibitors of Ubiquitin-specific Protease USP2a Using CHOP2 as the Reporter (AID 463106);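 note: plate controls were DMSO for no effect and full inhibition by NEM for full effect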
Outline: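 Fluorescence read-out at Ex 485nm/Em 531nm after 60min RT, following addition of 25nM Ub-CHOP2 plus 25nM reporter substrate to USP2 core (10nM) pretreated 30min with compound. Data normalized to NEM full inhibition; concentration-response curves fitted.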

[16] = target: DNA polymerase III PolC-type (Bacillus subtilis (strain 168)) (UniProt P13267); assay: qHTS Validation Assay for the Inhibitors of DNA Replication in Gram-Positive Bacteria (AID 485295);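 note: PicoGreen fluorescence of double-stranded DNA made on primed circular M13 template; series mostly up to about 57 µM; 0% = DMSO wells and -100% = EDTA-quenched background wells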
Outline: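 Reconstituted B. subtilis Pol III holoenzyme (PolC, beta clamp, SSB, primase) preincubated with compound, then M13Gori single-stranded circular template with dNTPs/NTPs added; room temperature reaction. Stopped with EDTA/PicoGreen; dsDNA fluorescence read, EDTA as full-inhibition control.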

[17] = target: Tumor susceptibility gene 101 protein (Homo sapiens) (UniProt Q99816); assay: qHTS Validation Assay for Iinhibitors of HIV-1 Budding by Blocking the Interaction of PTAP/TSG101 (AID 485342; calls by dose curve; note: 0% is about no effect)
Outline: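 Tsg101 binding domain (10 uM) with FITC-labeled PTAP peptide (50 nM) in HEPES pH 7.5 buffer, 20 min at r.t. with compounds. Binding measured by fluorescence polarization.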

[18] = qHTS Validation Assay to Find Inhibitors of Chronic Active B-Cell Receptor Signaling (AID 485345; active = well fitted curve in the direction sought with a large enough effect in the main read-out, with a control signal flat, not every such curve was filed as active;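 note: 0% = untreated basal cells and 100% = 10 µM MG-132 proteasome inhibitor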)
Outline: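 TMD8 ABC-DLBCL cells stably carrying doxycycline-inducible IkappaBalpha–green luciferase fusion plus unfused red luciferase; compounds 46 uM to 3 nM, 4 h at 37C with doxycycline. Corrected green/red luminescence ratio normalized to 10 uM MG-132 and basal cell wells; curves fitted.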

[19] = target: Beta-2 adrenergic receptor (Homo sapiens) (UniProt P07550); assay: qHTS validation assay of beta-arrestin-biased ligands of beta2-adrenergic receptor (AID 485366); note: 0% is about no effect
Outline: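 qHTS, Tango cells, 1500 cells/well, DMEM + 1% FBS. Cpd 18 hr at 37 degrees C. Luciferin/ATP/CoA detection mix, 15 min RT, luminescence read. %Activity from corrected signal; CRC fit, curve class.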

[20] = Quantitative high throughput screen for delayed death inhibitors of the malarial parasite plastid, 48 hour incubation (AID 488752); note: % is set by controls: 0 for no effect and ±100 for the full control effect; nearly all actives have a fitted effect of over 65% in size
Outline: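 One-generation (48 h) growth assay: a decrease in luciferase signal from an integrated reporter in P. falciparum-infected red cells (0.1% parasitemia, 2% hematocrit) after compound exposure at 37 C indicates parasite inhibition.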

[21] = target: Thioredoxin reductase 1, cytoplasmic (Rattus norvegicus) (UniProt O89049); assay: qHTS Assay for Substrates of Mammalian Selenoprotein Thioredoxin Reductase 1 (TrxR1) (AID 488772);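 note: series mostly up to about 57 µM; 0% is about no effect; a drop in NADPH fluorescence below the no-compound background marks a TrxR1 substrate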
Outline: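 In this dual-purpose format, potential substrates are identified from the first fluorescence read after selenite addition, not from the 8-minute delta. Rat enzyme is preincubated with NADPH and then with compound at ~22 deg C.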

[22] = target: Thioredoxin reductase 1, cytoplasmic (Rattus norvegicus) (UniProt O89049); assay: qHTS Assay for Inhibitors of Mammalian Selenoprotein Thioredoxin Reductase 1 (TrxR1) (AID 488773); conditions: Potency: inhibition;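 note: drop in NADPH fluorescence over an 8 min run after selenite addition; series mostly up to about 57 µM; % is set by controls: 0 for no effect and ±100 for the full control effect; nearly all actives have a fitted effect of over 40% in size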
Outline: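 Inhibition is scored from the loss of NADPH fluorescence between first and last reads of an 8-min kinetic run. Selenite (400 uM) was the substrate, added after 15 min compound preincubation at room temperature.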

[23] = target: Flap endonuclease 1 (Homo sapiens) (UniProt P39748); assay: qHTS Validation Assay for the Inhibitors of Human Flap endonuclease 1 (FEN1) (AID 488816); note: % is set by controls: 0 for no effect and ±100 for the full control effect
Outline: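 Enzyme reagent 10 nM; cpds pinned; 15 min RT preinc.; substrate 50 nM final; reads t=0 and 15 min; no-enzyme buffer wells as neg. control; normalized data, 4-parameter Hill fit.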

[24] = target: M-phase phosphoprotein 8 (Homo sapiens) (UniProt Q99549); assay: qHTS Validation Assay for Inhibitors for MPP8 Chromodomain Interactions with Methylated Histone Tails (AID 488949); note: top concentration of the series differs between compounds; % is set by controls: 0 for no effect and ±100 for the full control effect; nearly all actives have a fitted effect of over 55% in size
Outline: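 MPP8 (50 nM) was pre-bound to 50 nM biotinylated H3(1-18)K9me3 peptide in PBS pH 7.4 with 0.01% Tween-20. Compounds were then added for 30 min at room temperature, and complex disruption was read by AlphaScreen with streptavidin donor and nickel-chelate acceptor beads.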

[25] = target: Transient receptor potential cation channel subfamily V member 1 (Homo sapiens) (UniProt Q8NER1); assay: HTS Assay for Compounds that Act as Enhancers of the Vanilloid Receptor 1 (AID 488979); note: 0% is about no effect
Outline: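 TRPV1 cells loaded with Fluo-8 calcium dye; compound added and Ca2+ signal (ex 480/em 520 nm) followed 3 min, then capsaicin at EC20 added and read 2 more min to detect enhancement.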

[26] = target: Thyrotropin receptor (Homo sapiens) (UniProt P16473); assay: qHTS Assay for Antagonists of the Thyroid Stimulating Hormone Receptor (AID 488980); note: series mostly up to about 58 µM; 0% is about no effect
Outline: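 TSHR-transfected HEK293 cells (2000/well) in HEPES-buffered HBSS with 70 uM RO 20-1724 were stimulated with 4 nM TSH (EC80, final) in the presence of compound. cAMP was measured by HTRF competition after lysis and 30 min at RT.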

[27] = target: D(1A) dopamine receptor (Homo sapiens) (UniProt P21728); assay: HTS Assay for Allosteric Agonists of the Human D1 Dopamine Receptor: Primary Screen for Agonists (AID 488981); note: 0% is about no effect
Outline: (§1)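 Tetracycline-induced HEK293 Trex D1 cells with forced coupling to calcium, loaded with no-wash calcium dye; kinetic fluorescence read 180 s after compound addition for agonism, then a further 180 s after an EC20 dopamine challenge for potentiation.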

[28] = target: D(1A) dopamine receptor (Homo sapiens) (UniProt P21728); assay: HTS Assay for Allosteric Agonists of the Human D1 Dopamine Receptor: Primary Screen for Potentiators (AID 488982); note: 0% is about no effect
Outline: as §1

[29] = target: D(1A) dopamine receptor (Homo sapiens) (UniProt P21728); assay: HTS Assay for Allosteric Agonists of the Human D1 Dopamine Receptor: Primary Screen for Antagonists (AID 488983);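 note: calcium flux response to an EC80 dopamine challenge measured with no-wash dye; % is set by controls: 0 for no effect and ±100 for the full control effect; nearly all actives have a fitted effect of over 65% in size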
Outline: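 Calcium-flux read-out in inducible HEK293 T-REx cells expressing D1, dye-loaded 30–90 min at room temperature. Kinetic reads: 180 s after compound (agonist phase), then 180 s after an EC80 dopamine challenge.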

[30] = Validation screen for small molecules that induce genotoxicity in human embryonic kidney (HEK293T) cells expressing luciferase-tagged ELG1 (AID 493106); note: 0% is about no effect
Outline: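 ELG1-luciferase reporter readout (ONE-Glo, 30 min, room temperature) after 16 hr compound treatment at 37 °C of HEK293T cells at 2,000 per well. Rising luminescence flags genotoxic stress.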

[31] = target: ATPase family AAA domain-containing protein 5 (Homo sapiens) (UniProt Q96QE3); assay: Validation screen for small molecules that inhibit ELG1-dependent DNA repair in human embryonic kidney (HEK293T) cells expressing luciferase-tagged ELG1 (AID 493107);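 note: series mostly up to about 46 µM; % is set by controls: 0 for no effect and ±100 for the full control effect; inhibitors lower the ELG1-luciferase luminescence signal; nearly all actives have a fitted effect of over 70% in size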
Outline: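 Luciferase read-out, ONE-Glo, 30 min at room temperature, follows 16 h co-exposure at 37 C of compound and the DNA-damaging agent 5-fluorouridine. Cells: HEK293T with ELG1-luciferase fusion, 2,000 per well, DMSO as vehicle.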

[32] = target: Thyrotropin-releasing hormone receptor (Homo sapiens) (UniProt P34981); assay: qHTS for Small Molecule Agonists and Allosteric Enhancers of Human TRH Receptor: Validation Screen for Agonists (AID 493127;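 active = calcium activation more than 3 SD above the typical response in the agonist read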;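 note: intracellular calcium rise by fluo-8 fluorescence before TRH EC20 addition; 0% is about no effect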); conditions: TRH receptor agonist cell assay; at 2 µM; stronger effect = higher value
Outline: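 Compound-evoked intracellular calcium release in fluo-8-loaded TRHR cells, read kinetically on FDSS (Ex 480/Em 530, 1 s/cycle) after 23 nL pintool transfer. Agonist phase preceded 10 nM TRH EC20 addition.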

[33] = Nrf2 qHTS screen for inhibitors: Validation (AID 493153; active = well fitted inhibition curve with a large enough effect in the main read-out, with a control signal flat, not every such curve was filed as active); conditions: Potency: luciferase luminescence; viability change: measured here: cytotoxicity max response
Outline: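 Concentration-response on A549 ARE_Fluc reporter cells exposed 18-24 h at 37 C, 5% CO2. Cytotoxicity read first by CellTiter-Fluor fluorescence (Ex 405/Em 525), then Nrf2 inhibition by BugLite luminescence after 15 min.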

D(1A) dopamine receptor (Homo sapiens), sequence (P21728 whole entry, looked up): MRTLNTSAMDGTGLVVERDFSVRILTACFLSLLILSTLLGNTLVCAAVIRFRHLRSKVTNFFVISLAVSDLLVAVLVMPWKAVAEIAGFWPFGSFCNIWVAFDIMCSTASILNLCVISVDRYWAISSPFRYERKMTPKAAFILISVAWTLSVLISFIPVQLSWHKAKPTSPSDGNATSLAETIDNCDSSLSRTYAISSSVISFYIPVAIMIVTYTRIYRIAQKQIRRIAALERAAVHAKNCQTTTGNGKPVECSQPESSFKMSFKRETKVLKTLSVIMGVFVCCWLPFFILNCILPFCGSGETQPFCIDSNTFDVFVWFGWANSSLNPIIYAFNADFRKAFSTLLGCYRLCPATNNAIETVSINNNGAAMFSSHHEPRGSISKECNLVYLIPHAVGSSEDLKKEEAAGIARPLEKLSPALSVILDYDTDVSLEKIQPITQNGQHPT
M-phase phosphoprotein 8 (Homo sapiens), sequence (Q99549 whole entry, looked up): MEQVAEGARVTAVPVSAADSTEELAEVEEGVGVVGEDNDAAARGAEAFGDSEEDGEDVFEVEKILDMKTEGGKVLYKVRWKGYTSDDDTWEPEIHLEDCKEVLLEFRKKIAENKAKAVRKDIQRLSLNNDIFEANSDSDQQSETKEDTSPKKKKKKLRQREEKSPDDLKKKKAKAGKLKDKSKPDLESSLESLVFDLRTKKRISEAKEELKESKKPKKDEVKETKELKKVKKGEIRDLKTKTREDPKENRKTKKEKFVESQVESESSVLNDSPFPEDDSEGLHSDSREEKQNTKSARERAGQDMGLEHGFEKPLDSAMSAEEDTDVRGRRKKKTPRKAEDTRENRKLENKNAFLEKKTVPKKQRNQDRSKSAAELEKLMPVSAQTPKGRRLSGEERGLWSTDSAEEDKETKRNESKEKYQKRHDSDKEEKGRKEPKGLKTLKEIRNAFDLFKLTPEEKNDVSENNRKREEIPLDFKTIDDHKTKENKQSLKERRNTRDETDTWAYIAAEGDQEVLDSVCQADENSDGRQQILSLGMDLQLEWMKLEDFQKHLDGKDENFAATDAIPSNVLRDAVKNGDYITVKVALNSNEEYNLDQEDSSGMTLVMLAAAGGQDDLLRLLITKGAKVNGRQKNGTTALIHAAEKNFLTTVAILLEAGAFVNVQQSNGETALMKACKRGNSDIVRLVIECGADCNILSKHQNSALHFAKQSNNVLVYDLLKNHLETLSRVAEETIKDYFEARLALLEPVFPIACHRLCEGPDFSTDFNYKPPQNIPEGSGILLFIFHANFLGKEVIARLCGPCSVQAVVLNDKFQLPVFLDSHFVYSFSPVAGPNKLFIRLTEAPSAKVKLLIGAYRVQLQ
Thioredoxin reductase 1, cytoplasmic (Rattus norvegicus), sequence (O89049 whole entry, looked up): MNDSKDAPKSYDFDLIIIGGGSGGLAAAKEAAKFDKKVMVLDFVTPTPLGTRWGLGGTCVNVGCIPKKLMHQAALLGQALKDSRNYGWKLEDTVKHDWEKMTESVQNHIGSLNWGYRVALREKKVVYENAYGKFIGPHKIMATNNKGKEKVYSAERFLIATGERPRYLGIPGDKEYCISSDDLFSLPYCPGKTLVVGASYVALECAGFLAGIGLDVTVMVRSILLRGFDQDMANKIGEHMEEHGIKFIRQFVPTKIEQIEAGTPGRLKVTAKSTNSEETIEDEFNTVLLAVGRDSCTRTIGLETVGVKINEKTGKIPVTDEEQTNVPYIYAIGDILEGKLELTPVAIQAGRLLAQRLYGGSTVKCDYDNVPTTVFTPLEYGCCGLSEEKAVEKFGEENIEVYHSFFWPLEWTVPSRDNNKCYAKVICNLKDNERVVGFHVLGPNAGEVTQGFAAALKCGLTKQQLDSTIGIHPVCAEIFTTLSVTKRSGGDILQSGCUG
DNA polymerase III PolC-type (Bacillus subtilis (strain 168)), sequence (P13267 whole entry, looked up): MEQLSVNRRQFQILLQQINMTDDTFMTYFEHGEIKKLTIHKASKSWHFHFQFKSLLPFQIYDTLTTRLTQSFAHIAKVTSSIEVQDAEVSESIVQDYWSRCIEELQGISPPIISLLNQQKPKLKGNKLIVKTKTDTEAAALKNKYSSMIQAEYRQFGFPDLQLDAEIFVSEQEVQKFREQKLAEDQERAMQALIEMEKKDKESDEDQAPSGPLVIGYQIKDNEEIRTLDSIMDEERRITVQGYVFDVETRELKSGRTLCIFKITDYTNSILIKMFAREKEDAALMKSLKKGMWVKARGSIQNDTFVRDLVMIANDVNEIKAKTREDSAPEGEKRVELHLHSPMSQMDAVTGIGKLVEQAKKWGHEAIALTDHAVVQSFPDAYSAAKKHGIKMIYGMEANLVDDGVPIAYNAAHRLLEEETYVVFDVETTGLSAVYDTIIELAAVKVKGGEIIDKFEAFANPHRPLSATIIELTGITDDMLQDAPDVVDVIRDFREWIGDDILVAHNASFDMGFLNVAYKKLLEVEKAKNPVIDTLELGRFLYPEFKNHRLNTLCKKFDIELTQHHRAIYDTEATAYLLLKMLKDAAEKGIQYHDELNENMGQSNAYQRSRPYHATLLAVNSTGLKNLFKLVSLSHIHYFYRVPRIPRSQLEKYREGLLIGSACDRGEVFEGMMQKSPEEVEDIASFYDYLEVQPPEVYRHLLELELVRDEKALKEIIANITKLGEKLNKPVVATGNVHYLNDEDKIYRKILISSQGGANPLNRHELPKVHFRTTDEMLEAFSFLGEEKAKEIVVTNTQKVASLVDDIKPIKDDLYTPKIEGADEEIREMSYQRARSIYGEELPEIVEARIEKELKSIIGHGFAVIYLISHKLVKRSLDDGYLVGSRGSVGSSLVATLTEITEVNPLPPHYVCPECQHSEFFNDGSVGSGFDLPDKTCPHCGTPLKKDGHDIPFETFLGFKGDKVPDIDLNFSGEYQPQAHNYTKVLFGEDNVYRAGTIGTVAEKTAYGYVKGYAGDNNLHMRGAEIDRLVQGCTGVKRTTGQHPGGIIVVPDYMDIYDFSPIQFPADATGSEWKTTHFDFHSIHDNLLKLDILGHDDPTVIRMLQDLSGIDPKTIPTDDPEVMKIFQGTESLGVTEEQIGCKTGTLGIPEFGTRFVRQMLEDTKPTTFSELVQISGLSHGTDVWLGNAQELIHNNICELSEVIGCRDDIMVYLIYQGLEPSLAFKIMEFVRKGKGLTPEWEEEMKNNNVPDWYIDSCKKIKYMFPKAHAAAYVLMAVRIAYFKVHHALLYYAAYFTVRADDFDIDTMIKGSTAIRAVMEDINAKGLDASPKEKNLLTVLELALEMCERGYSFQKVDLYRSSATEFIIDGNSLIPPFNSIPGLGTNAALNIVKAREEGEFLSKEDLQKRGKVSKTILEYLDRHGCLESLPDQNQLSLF
Transient receptor potential cation channel subfamily V member 1 (Homo sapiens), sequence (Q8NER1 whole entry, looked up): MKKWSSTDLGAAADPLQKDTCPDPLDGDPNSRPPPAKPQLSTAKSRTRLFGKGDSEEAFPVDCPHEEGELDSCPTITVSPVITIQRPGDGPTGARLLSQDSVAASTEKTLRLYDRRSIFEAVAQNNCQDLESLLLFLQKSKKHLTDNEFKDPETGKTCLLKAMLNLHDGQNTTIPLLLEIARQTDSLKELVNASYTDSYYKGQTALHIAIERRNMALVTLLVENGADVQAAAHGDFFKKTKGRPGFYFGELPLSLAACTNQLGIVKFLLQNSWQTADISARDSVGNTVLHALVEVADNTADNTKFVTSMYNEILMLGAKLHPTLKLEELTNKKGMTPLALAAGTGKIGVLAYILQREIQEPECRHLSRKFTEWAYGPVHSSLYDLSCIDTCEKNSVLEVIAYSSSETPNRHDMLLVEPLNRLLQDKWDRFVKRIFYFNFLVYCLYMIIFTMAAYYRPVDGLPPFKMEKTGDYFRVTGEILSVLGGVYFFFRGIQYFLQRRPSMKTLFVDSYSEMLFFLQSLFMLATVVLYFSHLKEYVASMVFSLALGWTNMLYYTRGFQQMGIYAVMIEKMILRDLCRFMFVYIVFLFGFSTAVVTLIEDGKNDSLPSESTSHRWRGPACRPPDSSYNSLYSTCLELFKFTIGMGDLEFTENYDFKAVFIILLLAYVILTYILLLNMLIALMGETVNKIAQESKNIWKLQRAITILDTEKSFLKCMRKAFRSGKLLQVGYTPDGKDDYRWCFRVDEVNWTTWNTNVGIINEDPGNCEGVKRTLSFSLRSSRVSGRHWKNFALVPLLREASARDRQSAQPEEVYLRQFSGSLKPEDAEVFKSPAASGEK
Flap endonuclease 1 (Homo sapiens), sequence (P39748 whole entry, looked up): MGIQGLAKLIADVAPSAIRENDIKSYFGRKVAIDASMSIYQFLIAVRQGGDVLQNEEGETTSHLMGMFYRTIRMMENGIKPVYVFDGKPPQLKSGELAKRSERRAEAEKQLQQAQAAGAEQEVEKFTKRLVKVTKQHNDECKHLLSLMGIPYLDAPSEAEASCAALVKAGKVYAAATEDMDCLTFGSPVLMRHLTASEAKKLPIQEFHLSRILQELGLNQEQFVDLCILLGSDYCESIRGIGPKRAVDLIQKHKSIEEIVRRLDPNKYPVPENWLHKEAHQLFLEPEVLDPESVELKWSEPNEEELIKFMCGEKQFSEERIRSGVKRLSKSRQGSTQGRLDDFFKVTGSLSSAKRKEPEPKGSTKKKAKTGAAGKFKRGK
Beta-2 adrenergic receptor (Homo sapiens), sequence (P07550 whole entry, looked up): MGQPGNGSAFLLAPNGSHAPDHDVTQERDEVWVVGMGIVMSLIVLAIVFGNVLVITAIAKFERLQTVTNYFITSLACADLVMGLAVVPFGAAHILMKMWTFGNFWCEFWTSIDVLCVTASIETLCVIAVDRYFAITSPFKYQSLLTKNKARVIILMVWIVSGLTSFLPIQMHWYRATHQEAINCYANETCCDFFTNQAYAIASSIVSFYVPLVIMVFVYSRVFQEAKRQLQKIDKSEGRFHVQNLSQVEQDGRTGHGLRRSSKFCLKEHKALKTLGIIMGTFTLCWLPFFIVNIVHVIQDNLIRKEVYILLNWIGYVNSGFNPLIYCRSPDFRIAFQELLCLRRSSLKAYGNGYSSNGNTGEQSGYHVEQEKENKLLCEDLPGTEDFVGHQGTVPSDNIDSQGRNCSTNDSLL
Ferritin light chain (Equus caballus), sequence (P02791 2-175 limits assumed): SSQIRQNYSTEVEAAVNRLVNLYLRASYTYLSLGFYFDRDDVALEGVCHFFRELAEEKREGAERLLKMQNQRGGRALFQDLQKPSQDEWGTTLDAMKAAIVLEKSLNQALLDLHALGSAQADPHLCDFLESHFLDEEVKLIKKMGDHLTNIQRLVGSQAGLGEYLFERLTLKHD

O=[N+]([O-])c1ccc(O[C@@H]2O[C@H](CO)[C@@H](O)[C@H](O)[C@H]2F)c([N+](=O)[O-])c1
inactive: outcome [1] | Potency [2] | Potency [3] | Potency [4] | outcome [6] | Potency [7] | Potency [8] | outcome [9] | Potency [10] | Potency [11] | Potency [12] | Potency [13] | Potency [14] | Potency [15] | Potency [16] | outcome [17] | outcome [18] | outcome [19] | Potency [20] | outcome [21] | Potency [22] | Potency [23] | Potency [24] | outcome [25] | outcome [26] | outcome [27] | Potency [28] | outcome [29] | outcome [30] | Potency [31] | activation [32] 1.06% | Potency [33]
-9.61%: viability change [33]
active: Potency [5] 11.2 µM
